# Screening data: PubChem BioAssay, National Center for Advancing Translational Sciences (NCATS)
# IL1B secr inh = inflammasome signaling inhibition, IL-1 beta readout. hit rate 4.7% among 360,000. activity change, % at 57.5 µM. THP-1 LPS/ATP IL-1B secretion, AlphaLISA, 16 h; hits give low values. AID 743279; in the data active = activity change below about -50%; inconclusive = mostly about -30% to -49%
#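 THP-1 cells pretreated 1 hr with compounds (up to 57.5 uM final), then stimulated with LPS (250 ng/mL final) plus ATP (1.25 mM final); secreted IL-1B measured by AlphaLISA after 16 hr, decreased signal indicating inhibition.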
# TDP1 cell noCPT = qHTS for Inhibitors of human tyrosyl-DNA phosphodiesterase 1 (TDP1): qHTS in cells in absence of CPT. DT40 Tdp1-/- hTDP1 cells, no CPT, ATP luminescence, 48 h. Potency, µM (top dose mostly 46.2 µM), most hits filed as inhibitors. hit rate 15% among 420,000; also: nearly all actives have a fitted effect of over 55% in size
#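 Compound effects on proliferation are scored in DT40 Tdp1-/-;hTDP1 cells in the absence of CPT. ATP levels (CellTiter-Glo luminescence) are recorded after a ≥48 hr, 37 °C incubation.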
# ELG1 repair inh = inhibitors of ELG1-dependent DNA repair in HEK293T cells; HEK293T ELG1-luciferase reporter, luminescence, 16 h; DNA damage induced by 5-fluorouridine; hit rate 2.3% among 330,000; AID 504467; Potency, µM (doses to about 46.1 µM), most hits filed as inhibitors; also: nearly all actives have a fitted effect of over 55% in size
#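 Quantitative HTS, concentration-response format. 2,000 cells/well co-treated with 5-fluorouridine and compound, 16 hr in 5% CO2 at 37 °C; ONE-Glo luminescence read after 30 min.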
# DT40 TDP1 CPT = growth inhibition of DT40 Tdp1-/-;hTDP1 cells with camptothecin (screen for TDP1 inhibitors). AID 686979. Potency, µM (highest dose often 46.2 µM), hits mostly inhibitors. chicken DT40 Tdp1-/-;hTDP1 cells + 20 nM CPT, ATP luminescence, 48 h. hit rate 12% among 420,000; also: nearly all actives have a fitted effect of over 55% in size
#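 Chicken DT40 Tdp1-/- cells complemented with human TDP1, 400 cells/well, exposed to compounds plus 20 nM camptothecin for at least 48 h at 37 C; viability read as ATP content by CellTiter-Glo luminescence.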
# RORgamma inh = ROR gamma (mouse) transcription inhibition; P51450; Drosophila S2 Gal4-RORgamma UAS-luciferase reporter, 20 h; Potency, µM (doses to about 53.6 µM), actives largely listed as inhibitors; hit rate 5.4% among 310,000; also: nearly all actives have a fitted effect of over 60% in size
# Target sequence (P51450 whole entry, looked up, the tested form may be a part): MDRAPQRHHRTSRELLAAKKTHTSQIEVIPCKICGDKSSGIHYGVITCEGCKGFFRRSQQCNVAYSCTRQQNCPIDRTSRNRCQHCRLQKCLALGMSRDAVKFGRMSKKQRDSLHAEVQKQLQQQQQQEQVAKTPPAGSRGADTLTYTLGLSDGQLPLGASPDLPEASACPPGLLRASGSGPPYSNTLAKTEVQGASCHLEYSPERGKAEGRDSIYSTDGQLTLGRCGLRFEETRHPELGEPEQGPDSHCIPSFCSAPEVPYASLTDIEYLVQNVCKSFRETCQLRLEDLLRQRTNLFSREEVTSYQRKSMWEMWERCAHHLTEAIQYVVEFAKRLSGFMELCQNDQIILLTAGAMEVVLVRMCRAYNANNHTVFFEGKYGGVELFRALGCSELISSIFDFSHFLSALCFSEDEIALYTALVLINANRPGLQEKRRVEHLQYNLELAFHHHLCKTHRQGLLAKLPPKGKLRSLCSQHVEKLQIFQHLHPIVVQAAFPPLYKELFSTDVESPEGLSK
#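 Using a luciferase readout, inhibitors were identified by reduced reporter activity in Drosophila cells coexpressing a copper-inducible Gal4–ROR gamma fusion and UAS-driven Photinus luciferase, incubated 20 hr after 700 uM copper sulfate.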
# Gal4-VP16 FLuc = inhibits Gal4-VP16 luciferase reporter, ROR gamma counter-screen | Drosophila S2 Gal4-VP16 UAS-luciferase, luminescence, 20 h | Potency, µM (top dose mostly 53.6 µM), usual class: inhibitors | hit rate 3.5% among 310,000;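 also: Gal4-VP16 expression switched on by copper sulfate through the metallothionein promoter; nearly all actives have a fitted effect of over 50% in size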
# Numbers stand for hits; . = inactive; ? = inconclusive; / = no result given; ! = not confirmed by another sample; [ ] = another dose, or the depositor's remark. Rows were chosen to be rich in hits. Some 21% of all compounds tested hit in one or more screens of this group. Unless noted, calls follow the shape of the dose curve; as a rule, active = well fitted curve in the direction sought with a large enough effect; inconclusive = small, poorly fitted or top-dose-only effect, or another doubt; inactive = no such curve, though single readings can be large; an effect the other way counts as inactive or inconclusive.
SMILES,IL1B secr inh,TDP1 cell noCPT,ELG1 repair inh,DT40 TDP1 CPT,RORgamma inh,Gal4-VP16 FLuc
CCC(=O)[C@@]1(O)C(=O)N2C(=C3C(=O)OCCC31)N(Cc1ccccc1)C(C)=C(C(=O)OC)C2c1ccccc1 (stereo not given in full),/,/,/,/,.[10 µM],.[10 µM]
Cc1ccsc1/C=N/NC(=O)c1ccc2nc[nH]c2c1,.,?,?,.,.,.
COc1ccccc1CNC(=O)c1ccc2c(c1)N(Cc1cccc(Cl)c1)C(=O)c1ccccc1S2(=O)=O,/,.,/,.,/,/
O=C1CC(SC(=NCc2ccc3c(c2)OCO3)Nc2ccccc2)C(=O)N1c1ccccc1 (stereo not given),.,?,.,?,.,.
Oc1ccc(C2CNCCc3c2cc(O)c(O)c3Cl)cc1 (stereo not given),.,.,.,?,.[10 µM],.
O=S(=O)(c1ccccc1)c1nnn2c1nc(NC1CCCCC1)c1sccc12,/,.,/,.,/,/
CCCCCC(C)NC(=S)NC(=O)c1cc(S(=O)(=O)N2CCOCC2)ccc1C (stereo not given),.,?,?,?,10µM,11µM
c1ccc2c(c1)Cc1cc3ccccc3nc1-2,.,21µM,?,?,11µM!,?
CN(CCc1ccccc1)C(C(=O)c1ccc2c(c1)OCO2)c1nnnn1-c1ccccc1NC(=O)OC(C)(C)C (stereo not given),.,16µM,/,15µM,/,/
O=C(O)CCCCCN1C(=O)/C(=C/c2ccncc2)SC1=S,-98,23µM,.,23µM,11µM,10µM
O=C(O)C1CCCN1C(=O)NC1CCCCC1 (stereo not given),.,.,.,.,.,.
Cc1ccc(NC(=O)CNCC2CCCCC2)cc1S(=O)(=O)N(C)C,.,?,?,16.4µM,.,.
Cc1cccc(NC(c2nnc(-c3ccccc3)o2)c2ccc(F)cc2Cl)c1C (stereo not given),/,.,/,.,/,/
COc1cccc(NC(=O)CN(C)C(C)C(=O)Nc2ccc(C(C)=O)cc2)c1 (stereo not given),.,.,.,.,.,.
CCC(=O)Nc1ccc2oc(-c3cccc(C)c3)nc2c1,.,5.8µM,?,7.31µM,0.794µM,2.24µM
CCOC(=O)c1cnc2cc(Cl)c(OC)cc2c1NCC1CCCO1 (stereo not given),?,15µM,?,?,.,.
O=C(NCCc1ccccn1)c1cc(-c2cccc3ccccc23)nc2ccccc12,.,?,23.1µM,25.9µM,?,?
CCc1c(C)nc2ncnn2c1N1CCN(S(=O)(=O)c2ccc(OC)cc2)CC1,.,5.8µM,.,3.7µM,.,.
O=C(CCc1ccccc1)Nc1ccc2c(c1)OCCO2,.,?,?,.,.,.
CN(C(=O)c1cccc(NC(=O)c2ccco2)c1)c1ccccc1,.,.,?,.,.,.
CCc1sc(C(=O)Nc2ccc3nc(C)sc3c2)cc1C,-52,?,?,?,/,/
CCCCCCN1C[C@@H](n2cc(C3CC3)nn2)[C@H](O)C[C@@H]1c1ccc(OC)cc1,?,15µM,/,18µM,/,/
COc1ccc(-c2csc(NC(=O)c3cc(C)oc3C)n2)cc1OC,-84,18µM,18µM,?,.,.
CCOc1ccccc1NC(=O)c1c(NCc2sccc2C)sc2c1CCCCC2,/,15µM,/,8.2µM,/,/
COc1ccc2c(Cl)c(C(=O)NCCc3ccc(S(N)(=O)=O)cc3)sc2c1,.,.,.,.,?,.
SMILES,IL1B secr inh,TDP1 cell noCPT,ELG1 repair inh,DT40 TDP1 CPT,RORgamma inh,Gal4-VP16 FLuc
CC(C)c1ccc(/C=C2\SC(N3CCCC3)=NC2=O)cc1,?,23µM,.,?,?,.
CCCSc1oc(-c2ccco2)nc1S(=O)(=O)c1ccc(C)cc1,.,?,.,?,.,.
CCc1ccc(/C=C2\SC(=S)N(CCCC(=O)N3CCN(C)CC3)C2=O)cc1,-55,?,/,?,/,/
Cc1ccc(C)c(Cn2c(=O)n(Cc3ccccc3)c(=O)c3c(C)c(C)sc32)c1,/,.,/,.,/,/
CC(C)CNc1ncnc2c1ncn2[C@H]1CN(Cc2ccc3c(c2)OCO3)C[C@@H](CO)O1,.,.,/,?,/,/
Cc1cc(C)c2cc(C#N)c(NCCNC(=O)c3ccccc3)nc2c1,.,?,/,?,/,/
Cc1ccc(C)c(Nc2nn3c(=O)c4ccc(C(=O)NC5CCCCC5)cc4nc3s2)c1,/,8.2µM,/,7.3µM,/,/
COc1ccc(NC(=O)Nc2nccs2)cc1,.,16µM,?,13µM,.,.
CC(C)C=O,/,/,/,/,.,.
CCOC(=O)CCCCCC(=O)Nc1ccc2c(c1)CC(=O)N([C@H](C)CO)C[C@@H](C)[C@H](CN(C)Cc1ccc3c(c1)OCO3)O2,.,?,.,?,/,/
COc1cc2nc(N(CCCN(C)C)C(=O)c3ccc(S(=O)(=O)N4CCc5ccccc5C4)cc3)sc2cc1OC,-96.2,?,.,?,/,/
CCOc1ccc(NC(=O)c2c(NC(=O)c3cccc(C)c3)sc3c2CCC3)cc1,/,.,/,.,/,/
CCCCN(CC)C(=O)CCNS(=O)(=O)c1ccc2c(c1)c(=O)n(C)c(=O)n2C,/,.,/,.,/,/
CN(C)C(C(=O)Nc1cc(Cl)cc(Cl)c1)c1ccccc1 (stereo not given),?,?,.,.,.,.
Cc1cccc2sc(N(Cc3cccnc3)C(=O)Cc3ccccc3)nc12,/,.,/,.,/,/
CCSc1oc(-c2ccc(F)cc2)nc1S(=O)(=O)c1ccc(C)cc1,/,16µM,/,.,/,/
Cc1cc(C(=O)N2CCN(c3ccc([N+](=O)[O-])cc3)CC2)n[nH]1,.,2.6µM,.,3.3µM,.,.
CS(=O)(=O)N(Cc1ccc(Cl)cc1)c1ccc(C(=O)Nc2cccnc2)cc1,.,.,?,.,.,.
Cc1ccc(NC(=O)CSc2nc3ccccc3c3nc(CCc4c(C)n[nH]c4C)nn23)c(C)c1,/,.,/,.,/,/
COC(=O)[C@@]12CCCN1[C@H](c1ccc(-c3ccc(F)cc3)cc1)[C@H]1C(=O)N(C)C(=O)[C@H]12,.,?,?,?,/,/
CCOc1cccc(C(=O)Nc2ccncc2)c1,.,?,?,23.1µM,?,.
COc1cc(OC)c(NC(=O)N2CCc3c([nH]c4ccccc34)C2c2ccccc2F)cc1Cl (stereo not given),/,23.1µM,/,18.4µM,/,/
O=C(/C=C/Nc1ccccc1Oc1ccccc1)c1ccco1,?,?,.,.,.,.
COC(=O)c1ccccc1NC(=O)CCCn1nc(C)c2sc3ccccc3c2c1=O,/,?,/,.,/,/
Nc1ccc(/C=C/c2ccnc3ccccc23)c(N)c1,/,?,/,10µM,/,/
Cc1ccc(C)c(N2CCN(c3ncccc3[N+](=O)[O-])CC2)c1,-51,.,.,.,.,.
CCCCC1CC2=C(C(=O)OC(C)(C)O2)C(c2ccc(Cl)cc2)O1 (stereo not given),.,?,/,?,/,/
Cc1cc(N=Nc2c(O)c3ccccc3[nH]c2=O)ccc1N=Nc1ccc(C(=O)N(C)C)cc1,.,7.3µM,?,10µM,.,.
